Source: the supplement of paper PMC10849652
Targets with a hit are over-represented here; the source holds about 7,900 in all. About 0.6% of all pairs of compound and target were hits. Unmarked numbers belong to inactive results.

Tests used:
Test in all cases: log2 fold change, soluble protein after heating vs DMSO (PISA); higher = thermal stabilisation; K562 cells, 10 uM, 30 min; active = over 0.2 and 3.5 SD of the protein, either way, in both replicates (recomputed)
IRAK-1-4 Inhibitor I = compound: C1COCCN1CCN2C3=CC=CC=C3N=C2NC(=O)C4=CC(=CC=C4)[N+](=O)[O-] [IRAK-1-4 Inhibitor I]
In short: (§1)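 K562 cells at 2×10^6 cells/mL were treated for 30 min with 10 μM compound, and aliquots were heated for 3 min over 48°C-58°C before pooling. Extraction used PBS with 0.5% NP-40 at 4°C, and soluble protein was the supernatant after 21,000xg for 90 min, measured by TMTpro 16plex LC-MS/MS with channel sums equalised. Thermal stability values, relative to control samples and from duplicates, are log2 fold changes.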

ibrutinib = compound: C=CC(=O)N1CCC[C@@H](n2nc(-c3ccc(Oc4ccccc4)cc3)c3c(N)ncnc32)C1 [ibrutinib]
In short: as §1

[1] = compound: CC(=O)c1cnc2ccc(-c3cc(Cl)c(O)c(Cl)c3)nc2c1N[C@H]1CC[C@H](CN(C)C)CC1
In short: as §1

ralimetinib = compound: CC(C)(C)Cn1c(N)nc2ccc(-c3[nH]c(C(C)(C)C)nc3-c3ccc(F)cc3)nc21 [ralimetinib]
In short: as §1

[2] = compound: CC(C)(O)CC(=O)NCCn1ccc2ncnc(Nc3ccc(Oc4cccc(C(F)(F)F)c4)c(Cl)c3)c21
In short: as §1

[3] = compound: CC(C)C1=C2N=C(C=C(N2N=C1)NCC3=CC=CC=C3)NCCCCCCN
In short: as §1

[4] = compound: CC(C)C[C@@H](C=O)NC(=O)[C@H](CC(C)C)NC(=O)[C@H](CC(C)C)NC(=O)OCc1ccccc1
In short: as §1

pinometostat = compound: CC(C)N(C[C@H]1O[C@@H](n2cnc3c(N)ncnc32)[C@H](O)[C@@H]1O)[C@H]1C[C@@H](CCc2nc3cc(C(C)(C)C)ccc3[nH]2)C1 [pinometostat]
In short: as §1

[5] = compound: CC1=C(C(CC(=O)N1)C2=CC=C(C=C2)C(F)(F)F)C(=O)NC3=C(C=C4C(=C3)C=NN4)F
In short: as §1

[6] = compound: CC1=C(C2=C(C=C1)C(=O)C3=CC=CC=C3N2CCCN)C
In short: as §1

UniProt Q10713, sequence (Q10713 whole entry, looked up): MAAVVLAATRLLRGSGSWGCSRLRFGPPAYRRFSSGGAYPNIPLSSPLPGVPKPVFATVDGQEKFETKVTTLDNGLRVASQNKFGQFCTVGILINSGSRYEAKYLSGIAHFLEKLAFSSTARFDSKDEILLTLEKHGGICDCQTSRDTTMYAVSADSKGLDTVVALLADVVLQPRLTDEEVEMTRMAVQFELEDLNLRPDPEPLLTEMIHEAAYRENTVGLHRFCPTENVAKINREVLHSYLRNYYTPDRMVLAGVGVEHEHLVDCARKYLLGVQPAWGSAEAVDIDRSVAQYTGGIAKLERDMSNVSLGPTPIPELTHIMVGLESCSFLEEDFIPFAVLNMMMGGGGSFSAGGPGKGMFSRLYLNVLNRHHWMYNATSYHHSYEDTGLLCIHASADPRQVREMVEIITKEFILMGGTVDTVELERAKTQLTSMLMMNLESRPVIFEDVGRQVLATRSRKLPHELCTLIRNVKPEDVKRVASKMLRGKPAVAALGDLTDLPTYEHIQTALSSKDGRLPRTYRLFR
UniProt P31321, sequence (P31321 whole entry, looked up): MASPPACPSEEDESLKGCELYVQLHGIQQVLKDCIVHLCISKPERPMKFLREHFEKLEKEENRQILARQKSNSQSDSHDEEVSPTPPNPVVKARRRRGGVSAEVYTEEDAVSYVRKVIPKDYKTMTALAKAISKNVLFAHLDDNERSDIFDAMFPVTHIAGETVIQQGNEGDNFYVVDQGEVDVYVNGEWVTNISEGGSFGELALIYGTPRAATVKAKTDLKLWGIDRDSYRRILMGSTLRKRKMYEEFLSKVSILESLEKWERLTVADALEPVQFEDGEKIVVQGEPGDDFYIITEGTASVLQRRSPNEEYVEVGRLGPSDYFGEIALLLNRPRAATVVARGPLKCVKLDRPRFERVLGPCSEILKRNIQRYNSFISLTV
UniProt Q8NHP8, sequence (Q8NHP8 whole entry, looked up): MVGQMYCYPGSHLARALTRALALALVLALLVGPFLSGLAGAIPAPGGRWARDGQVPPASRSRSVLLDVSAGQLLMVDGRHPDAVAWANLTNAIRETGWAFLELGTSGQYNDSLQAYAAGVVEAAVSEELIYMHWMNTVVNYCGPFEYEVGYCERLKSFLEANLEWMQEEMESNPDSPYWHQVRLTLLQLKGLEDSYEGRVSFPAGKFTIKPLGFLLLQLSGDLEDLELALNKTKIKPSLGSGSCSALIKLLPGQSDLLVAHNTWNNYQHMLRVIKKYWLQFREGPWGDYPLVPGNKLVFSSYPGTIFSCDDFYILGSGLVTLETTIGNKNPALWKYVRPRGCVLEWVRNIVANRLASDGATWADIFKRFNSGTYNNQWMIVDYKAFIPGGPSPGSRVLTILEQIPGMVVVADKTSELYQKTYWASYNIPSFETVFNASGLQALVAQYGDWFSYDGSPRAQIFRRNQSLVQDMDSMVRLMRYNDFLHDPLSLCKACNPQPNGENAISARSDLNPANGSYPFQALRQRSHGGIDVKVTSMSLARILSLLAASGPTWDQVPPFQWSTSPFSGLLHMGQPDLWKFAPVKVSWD
UniProt P42785, sequence (P42785 whole entry, looked up): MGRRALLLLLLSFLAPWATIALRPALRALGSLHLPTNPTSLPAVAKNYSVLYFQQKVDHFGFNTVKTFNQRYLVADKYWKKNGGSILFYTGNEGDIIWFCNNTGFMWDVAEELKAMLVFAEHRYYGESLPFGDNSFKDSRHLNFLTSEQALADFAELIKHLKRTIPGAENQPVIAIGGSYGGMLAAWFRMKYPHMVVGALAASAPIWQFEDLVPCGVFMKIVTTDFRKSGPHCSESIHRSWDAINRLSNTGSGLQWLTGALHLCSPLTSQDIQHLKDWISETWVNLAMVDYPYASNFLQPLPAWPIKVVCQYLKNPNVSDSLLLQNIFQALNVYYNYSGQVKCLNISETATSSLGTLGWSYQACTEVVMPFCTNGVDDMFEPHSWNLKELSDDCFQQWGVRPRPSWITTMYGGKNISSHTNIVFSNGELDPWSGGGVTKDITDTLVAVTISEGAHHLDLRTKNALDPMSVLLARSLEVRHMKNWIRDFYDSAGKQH
UniProt Q14997, sequence (Q14997 whole entry, looked up): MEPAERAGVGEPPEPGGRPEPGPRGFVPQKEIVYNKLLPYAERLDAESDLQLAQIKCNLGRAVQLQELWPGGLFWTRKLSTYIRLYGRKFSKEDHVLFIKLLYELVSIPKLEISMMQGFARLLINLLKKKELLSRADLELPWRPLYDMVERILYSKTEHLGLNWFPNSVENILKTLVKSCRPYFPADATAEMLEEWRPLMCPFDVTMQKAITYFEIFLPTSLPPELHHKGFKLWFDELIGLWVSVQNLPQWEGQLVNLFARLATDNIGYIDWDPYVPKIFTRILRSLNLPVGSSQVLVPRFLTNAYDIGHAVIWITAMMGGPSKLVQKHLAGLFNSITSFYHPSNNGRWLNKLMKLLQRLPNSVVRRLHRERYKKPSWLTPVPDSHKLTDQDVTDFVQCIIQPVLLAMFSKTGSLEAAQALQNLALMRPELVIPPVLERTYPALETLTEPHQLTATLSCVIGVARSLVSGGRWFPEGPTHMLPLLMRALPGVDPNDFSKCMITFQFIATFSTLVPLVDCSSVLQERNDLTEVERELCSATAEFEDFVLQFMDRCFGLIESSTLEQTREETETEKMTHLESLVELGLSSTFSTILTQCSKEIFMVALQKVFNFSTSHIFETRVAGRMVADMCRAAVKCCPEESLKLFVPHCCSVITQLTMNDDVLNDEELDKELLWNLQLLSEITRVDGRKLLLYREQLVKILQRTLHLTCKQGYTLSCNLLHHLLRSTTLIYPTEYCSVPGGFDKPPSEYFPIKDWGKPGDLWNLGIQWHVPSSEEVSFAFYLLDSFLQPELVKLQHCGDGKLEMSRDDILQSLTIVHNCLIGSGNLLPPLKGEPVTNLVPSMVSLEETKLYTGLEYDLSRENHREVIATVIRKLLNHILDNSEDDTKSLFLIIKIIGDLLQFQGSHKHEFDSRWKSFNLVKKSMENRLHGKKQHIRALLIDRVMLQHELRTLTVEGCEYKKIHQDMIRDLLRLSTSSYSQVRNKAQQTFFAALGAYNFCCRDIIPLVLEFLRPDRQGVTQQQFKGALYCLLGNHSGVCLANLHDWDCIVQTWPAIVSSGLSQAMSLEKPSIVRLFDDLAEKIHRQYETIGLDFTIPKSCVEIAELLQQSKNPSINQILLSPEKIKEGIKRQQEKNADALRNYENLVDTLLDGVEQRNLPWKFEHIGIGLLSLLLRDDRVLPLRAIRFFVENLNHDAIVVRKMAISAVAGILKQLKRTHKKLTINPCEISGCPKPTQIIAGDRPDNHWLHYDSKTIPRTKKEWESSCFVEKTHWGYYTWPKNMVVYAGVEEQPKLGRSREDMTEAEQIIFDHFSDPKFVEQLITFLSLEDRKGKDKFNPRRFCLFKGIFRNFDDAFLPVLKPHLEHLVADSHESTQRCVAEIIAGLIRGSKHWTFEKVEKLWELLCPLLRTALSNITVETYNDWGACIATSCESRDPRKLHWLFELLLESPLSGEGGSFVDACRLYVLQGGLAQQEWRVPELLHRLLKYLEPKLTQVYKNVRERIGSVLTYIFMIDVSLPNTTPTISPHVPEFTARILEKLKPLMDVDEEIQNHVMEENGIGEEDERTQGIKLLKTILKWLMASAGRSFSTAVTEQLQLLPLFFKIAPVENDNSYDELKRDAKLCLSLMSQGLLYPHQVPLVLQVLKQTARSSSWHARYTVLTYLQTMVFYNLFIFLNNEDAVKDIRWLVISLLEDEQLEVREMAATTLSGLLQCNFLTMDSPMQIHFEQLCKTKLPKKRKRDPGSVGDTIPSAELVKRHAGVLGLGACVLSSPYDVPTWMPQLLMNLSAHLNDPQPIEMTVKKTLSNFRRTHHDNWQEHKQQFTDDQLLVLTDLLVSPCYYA
UniProt Q8IV08, sequence (Q8IV08 whole entry, looked up): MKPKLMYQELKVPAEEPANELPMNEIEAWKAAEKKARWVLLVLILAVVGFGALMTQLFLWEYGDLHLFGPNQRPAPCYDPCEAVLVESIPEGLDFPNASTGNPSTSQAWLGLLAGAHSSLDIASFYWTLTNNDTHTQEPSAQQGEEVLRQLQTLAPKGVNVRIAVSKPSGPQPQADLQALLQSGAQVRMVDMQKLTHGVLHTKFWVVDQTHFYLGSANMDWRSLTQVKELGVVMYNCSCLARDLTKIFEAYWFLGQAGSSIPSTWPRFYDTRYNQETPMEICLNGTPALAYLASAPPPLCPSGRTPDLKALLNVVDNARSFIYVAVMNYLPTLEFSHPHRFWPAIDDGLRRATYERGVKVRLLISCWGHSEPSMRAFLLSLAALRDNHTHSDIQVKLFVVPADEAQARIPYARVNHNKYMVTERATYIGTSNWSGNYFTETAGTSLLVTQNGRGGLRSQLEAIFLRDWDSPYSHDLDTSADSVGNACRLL
UniProt Q8TAP8, sequence (Q8TAP8 whole entry, looked up): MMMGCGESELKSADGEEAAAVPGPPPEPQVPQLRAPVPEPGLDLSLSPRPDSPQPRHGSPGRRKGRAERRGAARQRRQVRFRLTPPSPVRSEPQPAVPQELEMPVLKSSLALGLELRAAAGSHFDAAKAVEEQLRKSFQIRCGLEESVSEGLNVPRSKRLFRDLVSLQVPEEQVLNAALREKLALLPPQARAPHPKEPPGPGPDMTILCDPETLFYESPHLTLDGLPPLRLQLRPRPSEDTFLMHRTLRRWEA
UniProt P49585, sequence (P49585 whole entry, looked up): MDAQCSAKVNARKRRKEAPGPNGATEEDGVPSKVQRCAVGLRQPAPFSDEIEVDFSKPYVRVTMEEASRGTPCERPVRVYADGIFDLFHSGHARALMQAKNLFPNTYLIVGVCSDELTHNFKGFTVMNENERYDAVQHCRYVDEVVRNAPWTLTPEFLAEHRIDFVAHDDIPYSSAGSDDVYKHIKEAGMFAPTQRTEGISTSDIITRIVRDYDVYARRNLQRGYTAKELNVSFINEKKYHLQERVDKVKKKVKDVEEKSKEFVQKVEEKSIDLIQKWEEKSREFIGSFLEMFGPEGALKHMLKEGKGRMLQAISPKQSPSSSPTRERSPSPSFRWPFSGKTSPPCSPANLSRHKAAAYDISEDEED

Target	log2 fold change (IRAK-1-4 Inhibitor I)	log2 fold change (ibrutinib)	log2 fold change [1]	log2 fold change (ralimetinib)	log2 fold change [2]	log2 fold change [3]	log2 fold change [4]	log2 fold change (pinometostat)	log2 fold change [5]	log2 fold change [6]
PSMD2 (UniProt Q13200)	-0.08	-0.035	0.039	0.018	0.021	0.039	-0.296 (active)	0.019	0.04	-0.036
PRKACA (UniProt P17612)	0.023	-0.011	-0.038	-0.01	0.01	0.008	0.005	-0.06	-0.07	-0.034
PEA15 isoform 2 (UniProt Q15121)	0.025	-0.024	0.054	0.007	-0.079	-0.045	-0.046	-0.004	0.007	0.038
PLEKHM2 (UniProt Q8IWE5)	-0.018	-0.073	-0.085	0.162	0.016	-0.034	-0.102	-0.042	-0.069	0.016
PRMT7 (UniProt Q9NVM4)	0.044	-0.061	-0.004	-0.005	0.048	-0.329 (active)	-0.033	0.074	-0.022	-0.065
PPIL4 (UniProt Q8WUA2)	-0.102	0.013	-0.27 (active)	0.101	0.04	-0.114	-0.065	0.055	0.002	0.066
PDS5A (UniProt Q29RF7)	-0.168	-0.041	-0.063	-0.012	-0.344	-0.61	0.272	0.045	0.221	-0.103
PIR (UniProt O00625)	-0.016	0.019	0.016	-0.056	0.073	0.011	-0.042	-0.01	0.015	0.037
POLR2C (UniProt P19387)	-0.041	-0.025	0.227	0.102	0.003	0.058	0.042	0.065	-0.016	-0.025
PSMC5 (UniProt P62195)	-0.038	-0.031	0.008	-0.014	0.024	0.009	-0.273 (active)	0.021	0.037	0.002
PNPLA8 (UniProt Q9NP80)	-0.022	-0.049	0.151	-0.005	-0.071	-0.06	0.003	0.064	-0.008	0.043
PRKAR1B (UniProt P31321)	0.005	0.004	-0.112	0.143	-0.013	-0.11	0.007	0.105	-0.079	-0.104
PSMD11 (UniProt O00231)	-0.048	0	0.086	0.076	0	-0.001	-0.263 (active)	0.029	0.011	0.037
PHKA2 (UniProt P46019)	0.053	-0.095	0.049	0.011	-0.1	-0.143	0.065	0.138	0.176	0.028
PSME4 (UniProt Q14997)	0.003	-0.022	-0.023	-0.024	-0.097	-0.043	0.271 (active)	0.068	0.023	0.105
PTGR2 (UniProt Q8N8N7)	0	0.321	-0.328	-0.016	-0.042	0.121	0.001	0.074	0.005	0.011
PHLDB1 isoform 2 (UniProt Q86UU1)	0.014	-0.055	-0.832 (active)	0.005	-0.053	-0.018	0.016	-0.011	0.091	0.118
PDCD6 (UniProt O75340)	0.021	-0.05	-0.029	-0.048	-0.097	-0.156	0.018	0.005	0.014	-0.034
PCYT1A (UniProt P49585)	0.081	-0.032	-0.007	-0.072	-0.019	-0.163	0.084	-0.005	0.116	-0.137
PRKCG (UniProt P05129)	0.025	-0.024	-0.351	0.049	-0.099	-0.097	0.055	0.054	0.037	0.028
PRCP (UniProt P42785)	0.04	0.012	0.014	-0.01	-0.072	-0.077	-0.025	-0.006	0.012	-0.101
PPP1R35 (UniProt Q8TAP8)	-0.055	-0.057	-0.069	-0.007	-0.026	-0.049	0.036	-0.021	0.049	-0.049
PLBD2 (UniProt Q8NHP8)	0.04	0.009	0.003	-0.071	-0.01	-0.106	0.025	0.001	-0.018	-0.023
PLD3 (UniProt Q8IV08)	0.022	-0.031	-0.042	-0.039	-0.022	-0.079	0.05	-0.005	0.003	-0.023
PTP4A1 (UniProt Q93096)	-0.011	-0.05	0.092	-0.096	0.013	-0.049	-0.062	-0.02	0.008	-0.179
PCBP2 isoform 3 (UniProt Q15366)	-0.065	-0.048	-0.056	0.017	-0.067	-0.211	-0.029	-0.049	-0.013	0.025
PARN (UniProt O95453)	0.002	-0.047	-0.092	-0.013	-0.02	-0.025	0.018	-0.018	0.01	0.033
POLR2K (UniProt P53803)	-0.041	0.003	0.059	-0.093	0.028	0.429 (active)	0.093	-0.092	-0.02	0.027
PMPCA (UniProt Q10713)	0.016	-0.008	-0.029	0.057	-0.155	0.097	-0.003	-0.015	-0.034	0.055
PHKG2 (UniProt P15735)	-0.034	-0.008	0.39 (active)	0.031	-0.121	-0.041	0.017	0.054	-0.041	0.115
